# Data from the supplement of paper PMC10105736.
# ± gives the standard deviation of the averaged measurements.
# How the values were obtained:
# Test in all cases: MAPPIT interaction score (arbitrary units); higher = stronger binary interaction signal, active = hit call of the paper;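 active = MAPPIT score above the 99th percentile of random reference set scores in the same batch; inactive = at or below it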
# Osi8 = conditions: MAPPIT configuration: N-C; pair source set: RRS
# PGRP-LC = conditions: pair source set: Lit-BM-16
# PGRP-LE = conditions: MAPPIT configuration: N-N; pair source set: Curagen_low_conf
# PAN3 = conditions: pair source set: RRS
# PCID2 = conditions: MAPPIT configuration: N-N; pair source set: Lit-BS-16
# PIG-C = conditions: MAPPIT configuration: N-C; pair source set: screen_3
# 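Also: HEK293T cells with Epo stimulation, STAT-responsive firefly luciferase reporter, fold induction versus unstimulated cells divided by the larger fold induction of two negative controls lacking either bait or prey.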
binder,measurement,setting,value
cid (protein) MPRHSRAKRAPRPSANNSKSPNDDDTAFRSPEPEDGTDYGLEFTTSQLTLQDNNRRSSTLRRDAGRRQPAARDSSTSGEEEDQENRYPTTRSPQTRRMTVQQESKTRAAGPVAAQNQTRRRKAANPMSRAKRMDREIRRLQHHPGTLIPKLPFSRLVREFIVKYSDDEPLRVTEGALLAMQESCEMYLTQRLADSYMLTKHRNRVTLEVRDMALMAYICDRGRQF,MAPPIT interaction score,Osi8,-0.541 (inactive)
PGRP-LC (protein) MPFSNETEMSQCSNAKRRVNDPLTGPKNCSTSSTDSGVILNDNVAAFRPEKETKDRGTGEGQFQSKSEEKTESKRISVEHTVNITTENVGKTSSPAVSIRSTTISVVSIDDNAIDSSSIDSDSEAEAEDYTVQKLGHQVTYPPNSSHLRDLNQGLTVISRHVAPGEAAVPPPNPLEAGIVAKQILNGNLAVATPTSPAGGATQGIGSIALTNSTDVTFGDKHFYEGPVTIQQFLIDNRDKWKPGEGPAGGQDNPAFNGGPSTNGSAPGSKHEDPAQTPPICPFLPNTVGRKAVTVTVVFVTLTFLLGIVLATTTNLFGKTLNQSKIRDDDDYRQNIPINSTIDLDNIGGGLILRFVERQQWLAQPPQKEIPDLELPVGLVIALPTNSENCSTQAICVLRVRLLQTYDIESSQKCDIAYNFLIGGDGNVYVGRGWNKMGAHMNNINYDSQSLSFAYIGSFKTIQPSAKQLSVTRLLLERGVKLGKIAPSYRFTASSKLMPSVTDFKADALYASFANWTHWS,MAPPIT interaction score,PGRP-LC; MAPPIT configuration: N-C,-0.131 (inactive)
same,MAPPIT interaction score,PGRP-LC; MAPPIT configuration: N-N,2.43 ± 0.6
CG9588 (protein) MAAGTTTKERLERLINAKKQLEAQINRNGQILAANDNVGMSGPLVDAEGFPRNDIDVYQVRLARQTIICLQNDHKELMNQIQTLLNQYHSEIATTDPELVNRASALDLDSDRSPGGANITDLAPARAIVVVNLVSPDSPAERAGLCAGDAILRFGSINSGNFKGDLAQIGELVRNMQSQNVQLKVKRGEQQLDLILVPKTWSGRGLLGCNIVLPPEAMDH,MAPPIT interaction score,PGRP-LE,0.614 (inactive)
Dsp1 (protein) MEHFHQIQQTIQHYQQQLAAQQQQQVQQQQLQQHQVVVQQNQQQAHQNSSNTTAGVGTQQLFTYKMASSFPNPATTMAQVVATSNAAGTTGYDYRLNMAQAAAAAAVPGSQWWYSAANQGQVDANTAAQLQHQQQQQQQQQQQQQQQHQQQQQMQQQQQQQNVINSASPMSRVKADAKPRGRMTAYAYFVQTCREEHKKKHPDETVIFAEFSRKCAERWKTMVDKEKKRFHEMAEKDKQRYEAEMQNYVPPKGAVVGRGKKRKQIKDPNAPKRSLSAFFWFCNDERNKVKALNPEFGVGDIAKELGRKWSDVDPEVKQKYESMAERDKARYEREMTEYKTSGKIAMSAPSMQASMQAQAQKAALLAAAAQQQHQQLEEQHDDDDGDGDDDENQ,MAPPIT interaction score,PAN3; MAPPIT configuration: N-C,0.573 (inactive)
same,MAPPIT interaction score,PAN3; MAPPIT configuration: N-N,0.707 (inactive)
Fs(2)Ket (protein) MTSDIAMQLIAILEKTVSPDKNELLSAKNFLEQAAASNLPEFLKALSEILVNTANSAVARMAAGLQLKNHLTSKDEKVSQQYQDRWHQFPSEIRELIKNNILAALGTENTRPSCAAQCVAYVAVIELPINRWPMLIQTLVNKVVSEGSSEMHRESALEAIGYICQDIRFGVMENQSNDVLTAIIHGMRKVEPSNHVRLAATTALHNSLEFTKSNFEKDMERNFIMEVVCEATQCQDSQICVAALQCLVKIMTLYYQYMEPYMAQALFPITLAAMKSDNDAVALQGIEFWSNVCDEEIDLAIESQEATDQGRAPQRVSKHYARGALQFLTPVLVEKLTKQDECDDEDTWSPAKAASVCLMVLATCCEDEIVPHVLPFIKENIESPNWRFRDAAVMTFGSVLNGLETNTLKPLVEQAMPTLIRLMYDSSVIVRDTIAWTFGRICDIIPEAAINETYLQTLLECFVKSLKSEPRVAANVCWAFIGLSDAAWEAAVTNDGETPETYALSPYFEYIITQLLETTDRSDGAQANLRCAAYQALMDMIKNSPLDCYLVVQRTTLVILERLNQVMQMETQINNHSDRHQFNDLQSLLCATLQSVLRKVHEQDAPQISDAIMTALLTMFNSSAGKSGVVQEEAFLAVSTLVELLGAQFAKYMPAFKDFLVMGLKNFQEYQVCCAAVGLTGDIFRALKDLMVPYSNEIMTVLINNLTEPTIHRTVKPQVLSAFGDIALSIGNHFLPYLSMVLDMLRVASNLQTDANNFDMNEYINELRESILEAYTGIIQGLKGVDQTAHTDVMHMEPHLMHIISFIKRIAQEGDVSDSMLASAAGFIGDLCTSFGPRLYPLLDDAIITQFLAEGKRSKAQRTKMLCTWAVKEIKKINTQVITQ,MAPPIT interaction score,PCID2,0.0886 (inactive)
wat (protein) MDDPKIMNIMNGMKSLEDHCQLISDVKDESPMQMFYKDKGVFLTGGTGFFGKIIIEKLLRVTEVGQIYLLIRTKKGKDAFARIEDLFNDPVFAKMKQVNPKYRCQITIISGDCSLPGLGISADERETIMENVNIVLHSAATVRFDEKLKMAIAINVHGTKEIIKLAKEIVNLKALVHVSTAFAHCNMRHIQERFYSGTMSGENAFKLSECLDEHTLNTLTPTIIKGYPNTYTFTKVLAENVVQQSAQNLPVTIFRPGIVITTYREPVTGWIDNMYGPCGVIVGIGSGVLRVFTGDMDNKAHIVPVDMCVNALLASAWDIARNKYETPPIYNYVPDAENMVTWRRYMEDGFEYGCDIPMRKSIWYPRFTIVPHMWQYHILCFLYHTLPALVMDAIMVIIGKKPRMMKIYRKIHKLSNVLKYFSSNEFRFDNDNVRKLTEKLDDRDKRLFAFDMRDLDWTNLFRVSLYGLRLYVVKDDPSNIPESIKRYERLKVLHYTTLAVFYALAAWALYALLKLFL,MAPPIT interaction score,PIG-C,1.02 (inactive)
